Screens deposited in PubChem by Broad Institute.
Shown are actives, neighbours in structure and some others; about 3.1% of the full set was active somewhere.
Wnt bcat act: activators of Wnt/beta-catenin signaling. 1.2% of 300,000 active. Wnt/beta-catenin reporter cell assay, activator, plate reader. activation, % at 9.35 µM; in the data active = activation above about 30%, passing the limit was not always enough; inconclusive = no clear call, values can overlap the other calls;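 note: 0% = neutral control wells and 100% = positive control wells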
MITF act: activators of MITF-driven TRPM1 promoter activity in SK-MEL-5 cells. activation, % at 12.5 µM. 0.75% of 300,000 active. AID 588334. SK-MEL-5 TRPM1-promoter luciferase, 24 h; % of positive control, neutral wells = 0;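 active = mean activation of at least 80% with every replicate also reaching 80%; inconclusive = mean reaches 80% but some replicate falls short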;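 note: 0% = neutral control wells and 100% = parthenolide positive control wells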
Statin myotox sup: suppressors of simvastatin-induced myotoxicity in C2C12 myotubes; rescue of ATP level, % at 7.49 µM; ATP luminescence, 48 h; scaled: DMSO 0, geranylgeraniol control 100; 0.78% of 330,000 active;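 active = mean ATP rescue above about 67%, or every replicate alone reaching that limit, limit read from the data, passing the limit was not always enough; inconclusive = no clear call, values can overlap the other calls; inactive = mean under the limit and some replicate under it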;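 note: myotubes were challenged with 10 µM simvastatin during compound exposure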
esBAF inh: inhibitors of esBAF chromatin remodeling in mouse ES cells | Bmi1-luciferase knock-in reporter, 24 h; 100% = twice the neutral-well signal | reporter increase, % at 12.5 µM | 2% of 350,000 active; in the data active = activation above about 40%; inconclusive = no clear call, values can overlap the other calls;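 note: 0% = median of the plate's neutral control wells and 100% = double that signal; a rise in the Bmi1 reporter signal indicates esBAF inhibition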
Rtt109 Vps75: C. albicans Rtt109 histone acetyltransferase inhibition | AID 540336 | purified Rtt109/Vps75, ThioGlo CoA-SH fluorescence, 4 h | inhibition, % at 34.9 µM | 0.16% of 330,000 active | Q5AAJ8;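 active = inhibition of at least 50% in every replicate; inconclusive = best replicate reaches 50% inhibition but some replicates fall short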
Target sequence (Q5AAJ8 whole entry, looked up): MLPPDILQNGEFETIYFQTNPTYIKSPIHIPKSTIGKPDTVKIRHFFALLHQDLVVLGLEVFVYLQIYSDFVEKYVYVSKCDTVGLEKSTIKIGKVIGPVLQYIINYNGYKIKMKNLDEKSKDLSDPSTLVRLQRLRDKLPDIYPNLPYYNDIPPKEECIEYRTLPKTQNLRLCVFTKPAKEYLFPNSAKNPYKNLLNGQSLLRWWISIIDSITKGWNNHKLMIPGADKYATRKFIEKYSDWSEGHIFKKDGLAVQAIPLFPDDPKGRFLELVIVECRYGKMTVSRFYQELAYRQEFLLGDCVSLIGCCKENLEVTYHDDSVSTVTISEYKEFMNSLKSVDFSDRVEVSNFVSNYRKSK
* marks the source's active call; other numbers are inactive results; ? = inconclusive; . = no result given.

SMILES	Wnt bcat act	MITF act	Statin myotox sup	esBAF inh	Rtt109 Vps75
Nc1c(-c2ccc(Cl)cc2)cnn1-c1cccc(C(F)(F)F)c1	13	80	.	68*	4
O=C(NCc1ccco1)c1ccc(C(=O)NCc2ccco2)cc1	0	2	.	.	-8
CSc1ccc(S(=O)(=O)Nc2ccc(F)cc2)cc1	-1	-3	93*	4	4
Cc1ccc2c(c1)-c1nc3ccccc3cc1C2=NC1CCCCC1	47*	31	.	.	1
CN(C(=O)CCc1nc(-c2ccccc2F)no1)c1ccccc1	7	8	.	.	55*
CC(C)OC(=O)c1ccc(NC(=O)c2ccccc2)cc1	.	60	.	.	-1
COc1cc2sc3ccc(-c4ccc5[nH]ccc5c4)cc3c(=O)c2cc1OC	12	130*	-3	51*	2
CO[C@@H]1CN(C)C(=O)c2cc(NS(C)(=O)=O)ccc2OC[C@H](C)N(CCC(F)(F)F)C[C@@H]1C	.	.	-5	-5	.
COCn1c(COc2ccc3ccccc3c2)nc2ccccc21	.	?	-31	79*	0
C[C@@H]1CN([C@@H](C)CO)C(=O)c2cc(NC(=O)Cn3cnnn3)ccc2O[C@@H]1CN(C)Cc1ccc(C(=O)Nc2ccccc2N)cc1	.	.	29	-2	.
C[C@H]1CN([C@@H](C)CO)C(=O)Cc2cc(NC(=O)CCCCCC(=O)Nc3ccccc3N)ccc2O[C@H]1CN(C)Cc1ccc(Oc2ccccc2)cc1	.	.	104*	-6	.
O=C(COC(=O)c1cccc(F)c1)Nc1ccc2c(c1)OCCO2	32*	9	-1	27	11
FC(F)Oc1ccc(NC(=S)NC23CC4CC(CC(C4)C2)C3)cc1	-1	4	-14	50*	1
O=C(C[C@@H]1CC[C@@H](NC(=O)c2cccnc2)[C@H](CO)O1)NCc1ccncn1	.	.	4	4	.
CC12CCC(=O)CC1CCC1C2CCC2(C)C1CCC2(O)C(=O)CO (stereo not given)	0	4	-1	1	19
CN(C)CC(=O)N[C@H]1CC[C@@H](CC(=O)NCc2ccccc2F)O[C@@H]1CO	.	.	2	-4	.
C[C@@H]1CN([C@@H](C)CO)C(=O)c2cc(NC(=O)CCCCCC(=O)Nc3ccccc3N)ccc2O[C@@H]1CN(C)C(=O)Nc1ccc(C(F)(F)F)cc1	.	.	68*	7	.
Cc1nn(C(=O)c2ccc3c(c2)OCO3)c(N)c1-c1ccccc1	67*	75	0	15	2
COc1ccc(C(=O)O/N=C(/c2cccs2)C(C)(C)C)cc1	4	-4	4	3	-14
c1ccc(-c2ccc3ccccc3n2)cc1	47*	.	12	37	3
CC(C)NC(=O)N1C[C@@H]2[C@H](c3ccccc31)[C@H](CO)N2Cc1ccc(Cl)cc1	.	.	-27	-5	.
Cc1ccc(-c2cn3cccc(C)c3n2)cc1	1	-6	.	.	3
CO[C@@H]1CN(C)C(=O)c2cc(NC(=O)CC(F)(F)F)ccc2OC[C@@H](C)N(S(=O)(=O)c2cn(C)cn2)C[C@H]1C	.	.	-20	4	.
Cn1c(=O)n(CC(=O)NC2CCCCC2)c(=O)c2ccccc21	-2	.	72*	0	6
CO[C@@H]1CN(C)C(=O)c2cc(NC(=O)C3CCC3)ccc2OC[C@H](C)NC[C@H]1C	.	.	3	0	.
SMILES	Wnt bcat act	MITF act	Statin myotox sup	esBAF inh	Rtt109 Vps75
N/C(=N\OC(=O)COc1ccc2ccccc2c1Br)c1ccccn1	44*	?	11	85*	1
Cc1cc(NC(=O)COC(=O)c2c(C)nn(-c3ccccc3)c2C)no1	1	-12	.	.	-20
Cc1ccc(OCC(=O)O/N=C(\N)c2ccccn2)cc1C	39*	.	.	.	.
COc1ccc(CCNC(=O)c2sc3cc(C)ccc3c2Cl)cc1	.	13	13	-1	9
Cn1c(SCc2ccccc2)nnc1-c1cccs1	.	?	8	59*	-2
Cc1cc(C(=O)Nc2ccncc2)c(C)o1	1	-3	5	-2	51*
O=C(Nc1ccc(F)cc1)N[C@H]1CC[C@@H](CC(=O)N2CCCCC2)O[C@H]1CO	.	.	2	-3	.
CC(=O)Nc1ccc(S(=O)(=O)Nc2cccc(-c3nc4ccccc4o3)c2)cc1	.	.	8	-3	27
C[C@H](CO)N1C[C@H](C)[C@H](CN(C)CC2CCCCC2)OCCCC[C@H](C)Oc2ccc(NC(=O)NC3CCCCC3)cc2C1=O	.	.	-137	3	.
CNc1ccccc1-n1ccc(-c2ccccc2)n1	.	21	-4	60*	5
CCS(=O)(=O)Nc1ccc2c(c1)C(=O)N(C)[C@@H]1CC[C@H](CC(=O)N[C@@H]3CCN(Cc4ccccc4)C3)O[C@@H]1CO2	.	.	-4	2	.
CCC(Sc1nc2n[nH]c(C)c2c(=N)n1-c1cccc(Cl)c1)C(=O)NCCOC (stereo not given)	.	-2	.	.	4
CCOc1ccc(N=c2scc(-c3ccccc3)n2CCO)cc1	12	29	0	45*	-7
CCOc1ccc(-c2nc(-c3cccnc3)no2)cc1	47*	13	3	-3	-14
CCOc1ccc2nc(SCC(=O)NC3CC3)sc2c1	2	24	4	8	-16
Cc1noc(C)c1NC(=O)N(C)C[C@@H]1OCCCC[C@H](C)Oc2ccc(NS(=O)(=O)c3c(C)noc3C)cc2C(=O)N([C@H](C)CO)C[C@@H]1C	.	.	5	4	.
O=C(O)c1ccc(Nc2nc(-c3ccccc3)cs2)cc1	.	55	.	.	-20
CC(=O)N(C)C[C@H]1Oc2cc(-c3cccnc3)ccc2S(=O)(=O)N([C@@H](C)CO)C[C@@H]1C	.	.	-13	-1	.
COc1cc(/C=C/c2ccc3cccc(O)c3n2)c(Br)cc1O	12	-3	15	40*	0
CSc1ncccc1C(=O)OCc1ccccc1F	-1	56	4	50*	4
Oc1ccc(Br)cc1C=Nc1ccc(Cl)cc1	0	4	.	.	-1
CC(C)(C)C(=O)Nc1ccccc1N1CCN(C(=O)c2ccc(Cl)cc2)CC1	-3	-4	127*	5	4
CCOC(=O)c1cnc(-n2nc(C)cc2C)nc1N(C)C	29	45	0	44*	17
Clc1ccc(OCCSc2ncccn2)cc1	.	100*	.	.	5
